“And” between values parts separate entries of the source, which are not always exact repeats. Equal entries are not always repeated. About 83,000 compounds went through this panel and 20% of them were active in at least one assay; those are over-represented in the sample as a whole.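 The test compound was applied at a single concentration to cells in 96-well plates for 48 hours, and percent growth was recorded.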 Values without a mark were called inactive. The source made the active and inactive calls. How the source made its calls: active means growth percent below 10; inactive means the rest.
System: NCI-H226 lung
Experiment: NCI-60 one-dose screen, 48 h (100 = growth as untreated, 0 = no growth, -100 = all killed)
Conditions: 10 µM unless noted

SMILES | growth
N#C/C(=C/c1ccc([N+](=O)[O-])cc1)c1nnc(NC(=O)c2ccc(-n3c(=O)[nH]c4ccccc4c3=O)cc2)s1 | 87.8%
O=C(CSc1nnc(-c2ccc(-c3nc4ccc(Cl)cc4[nH]3)cc2)o1)Nc1ccccc1 | -23.7% (active)
Cc1cccc(NCC(=O)N2CCN(c3ncnc4c3cnn4-c3ccccc3)CC2)c1 | 54.5%
O=C(N/N=C/c1ccc(Br)o1)c1[nH]c2ccc(Br)cc2c1-c1ccccc1 | -42.6% (active)
CCCCCCCCc1ccc(C(=O)Nc2ccc(C)c(OP(=O)(O)O)c2)cc1 | 102%
Cn1cc(-c2cc3nc(-c4cn(C)c5ncc(Br)cc45)cc(N)n3n2)c2cc(F)ccc21 | 10.9%
O=C1Nc2ccccc2/C1=C/C(=O)c1cc2ccccc2oc1=O | 93.7%
c1n[nH]cc1-c1nc2ccc3cn[nH]c3c2c2c1CCCC2 | 46.4%
CN1C(=O)C(O)(CC(=O)c2cc3ccccc3oc2=O)c2ccccc21 (stereo not given) | 81%
O=C(CCl)Nc1ccc(C(=O)/C=C/c2cc3ccccc3nc2Cl)cc1 | 12.4% and 14.5%
Cc1cc(C2(c3cc(C)c(OCC(O)CNc4c(C)n(C)n(-c5ccccc5)c4=O)cc3C(C)C)OC(=O)c3ccccc32)c(C(C)C)cc1OCC(O)CNc1c(C)n(C)n(-c2ccccc2)c1=O (stereo not given) | 42%
Cn1cc(-c2cc(N)n3nc(-c4c[nH]c5ccccc45)cc3n2)c2cc(Br)ccc21 | -11.9% (active)
CCC(=O)c1c2c(c3ccc4c5ccccc5ccc4n13)C(=O)c1ccccc1C2=O | 45.7%
CS(=O)(=O)Nc1cc(-c2ccc3ncnc(Nc4ccc(OCc5cccnc5)c(Cl)c4)c3c2)cnc1Cl | 23.8%
Cn1cc(-c2cc(N)n3nc(-c4c[nH]c5ccccc45)cc3n2)c2cc(Cl)ccc21 | 16.6%
COc1ccc(N=Nc2c(N)nn3c(N)c(C#N)c(-c4ccc(C)cc4)nc23)cc1 | 54.7%
COc1ccc(C(=O)/C=C/c2ccc3c(c2)OCCO3)cc1S(N)(=O)=O | 116%
CCCCC[C@@H]1C/C=C(\C)[C@@H](O)C(C)(C)C(=O)[C@@H](C)/C=C(\C)[C@@H]2C[C@H](O)C[C@](O)(CC(=O)O1)O2 | 14%
CC(C)(C)c1ccc(OCc2nc3ccccc3n2-c2cccc(N)c2)cc1 | 61.1% and 103%
O=C1/C(=C/c2cnc(-c3ccccc3)s2)SC(=S)N1Cc1ccc2c(c1)OCO2 | 75.6%
COc1ccc(NC2=C(I)C(=O)C(C)=C(C)C2=O)cc1 | 78.1%
COc1ccc(-c2nnc3c(/C=C/c4ccc(Br)cc4)nc4ccccc4n23)cc1 | 96.7%
C[C@H]1[C@@H](CC(=O)N[C@@H](Cc2coc3ccccc23)B(O)O)O[C@@H]2OC3(C)CC[C@H]4[C@H](C)CC[C@@H]1[C@@]24O3 | -15.5% (active)
O=C(NNC(=S)NC(=O)c1ccccc1)c1ccc(OCc2nc3ccc(Cl)cc3[nH]2)cc1 | -43.9% (active)
CC1=C(C)C(=O)C(NCCN2CCOCC2)=C(Br)C1=O | 67.1%
N#Cc1ccc(C(=O)NNC(=O)CSc2nc3sc4c(c3c(=O)n2-c2ccc(Cl)cc2)CCCC4)cc1 | 54.1%
CCCCCCCOc1ccc(S(=O)(=O)Nc2ccc(C)c(F)c2C(=O)O)cc1 | 88%

System: NCI-H322M lung
Experiment: as above
Conditions: 10 µM unless noted

SMILES | growth
O=C(CSc1nc2ccccc2c(=O)[nH]1)Nc1ccccc1C(=O)O | 101%
Cn1cc(-c2cc(N)n3nc(-c4c[nH]c5ccccc45)cc3n2)c2ccccc21 | -80% (active)
Cc1cccc(/C=C/c2ccc(NC(=S)NCCCCN(C)C)cc2)c1 | -91.1% (active)
Cc1ccc(N=Nc2c(N)nn3c(-c4cc5ccccc5oc4=O)ccnc23)cc1 | 51.6%
O=C(Nc1nc2ccccc2s1)Nc1ccccc1Cl | 94.3%
COc1ccc(NC(=O)CSc2nnc(-c3ccc(-c4nc5ccc(Cl)cc5[nH]4)cc3)o2)cc1 | 35%
O=C1Nc2cc(-c3ccc(NS(=O)(=O)c4ccc(C(F)(F)F)cc4)cc3)ccc2/C1=C/c1ccc[nH]1 | 44%
COc1ccc(Nc2nnc(-c3c[nH]c4ccccc34)o2)cc1 | 89.8%
Cn1cc(-c2cc(N)n3nc(-c4c[nH]c5ccc(F)cc45)cc3n2)c2cccnc21 | -37.5% (active)
O=C(NN1C(=O)/C(=C/C=C/c2ccc([N+](=O)[O-])o2)SC1=S)c1ccc([N+](=O)[O-])cc1 | -100% (active)
CN1C(=O)/C(=C/c2ccco2)S/C1=N/c1nccs1 | 94.3%
N#C/C(=C/c1ccc([N+](=O)[O-])cc1)c1nnc(NC(=O)c2ccc(-n3c(=O)[nH]c4ccccc4c3=O)cc2)s1 | 97.5%
O=C(CSc1nnc(-c2ccc(-c3nc4ccc(Cl)cc4[nH]3)cc2)o1)Nc1ccccc1 | 37.6%
Cc1cccc(NCC(=O)N2CCN(c3ncnc4c3cnn4-c3ccccc3)CC2)c1 | 69.3%
O=C(N/N=C/c1ccc(Br)o1)c1[nH]c2ccc(Br)cc2c1-c1ccccc1 | 15%
CCCCCCCCc1ccc(C(=O)Nc2ccc(C)c(OP(=O)(O)O)c2)cc1 | 111%
Cn1cc(-c2cc3nc(-c4cn(C)c5ncc(Br)cc45)cc(N)n3n2)c2cc(F)ccc21 | 35.3%
O=C1Nc2ccccc2/C1=C/C(=O)c1cc2ccccc2oc1=O | 102%
c1n[nH]cc1-c1nc2ccc3cn[nH]c3c2c2c1CCCC2 | 86.8%

SMILES | growth
CN1C(=O)C(O)(CC(=O)c2cc3ccccc3oc2=O)c2ccccc21 (stereo not given) | 103%
O=C(CCl)Nc1ccc(C(=O)/C=C/c2cc3ccccc3nc2Cl)cc1 | 22.4% and 45.1%
Cc1cc(C2(c3cc(C)c(OCC(O)CNc4c(C)n(C)n(-c5ccccc5)c4=O)cc3C(C)C)OC(=O)c3ccccc32)c(C(C)C)cc1OCC(O)CNc1c(C)n(C)n(-c2ccccc2)c1=O (stereo not given) | 61%
Cn1cc(-c2cc(N)n3nc(-c4c[nH]c5ccccc45)cc3n2)c2cc(Br)ccc21 | -37.2% (active)
CCC(=O)c1c2c(c3ccc4c5ccccc5ccc4n13)C(=O)c1ccccc1C2=O | 59.1%
CS(=O)(=O)Nc1cc(-c2ccc3ncnc(Nc4ccc(OCc5cccnc5)c(Cl)c4)c3c2)cnc1Cl | -2.48% (active)
Cn1cc(-c2cc(N)n3nc(-c4c[nH]c5ccccc45)cc3n2)c2cc(Cl)ccc21 | -35.3% (active)
COc1ccc(N=Nc2c(N)nn3c(N)c(C#N)c(-c4ccc(C)cc4)nc23)cc1 | 78.7%
COc1ccc(C(=O)/C=C/c2ccc3c(c2)OCCO3)cc1S(N)(=O)=O | 84.6%
CCCCC[C@@H]1C/C=C(\C)[C@@H](O)C(C)(C)C(=O)[C@@H](C)/C=C(\C)[C@@H]2C[C@H](O)C[C@](O)(CC(=O)O1)O2 | 82%
CC(C)(C)c1ccc(OCc2nc3ccccc3n2-c2cccc(N)c2)cc1 | 94.8% and 104%
O=C1/C(=C/c2cnc(-c3ccccc3)s2)SC(=S)N1Cc1ccc2c(c1)OCO2 | 92.2%
COc1ccc(NC2=C(I)C(=O)C(C)=C(C)C2=O)cc1 | 95%
COc1ccc(-c2nnc3c(/C=C/c4ccc(Br)cc4)nc4ccccc4n23)cc1 | 96.5%
C[C@H]1[C@@H](CC(=O)N[C@@H](Cc2coc3ccccc23)B(O)O)O[C@@H]2OC3(C)CC[C@H]4[C@H](C)CC[C@@H]1[C@@]24O3 | 74.9%
O=C(NNC(=S)NC(=O)c1ccccc1)c1ccc(OCc2nc3ccc(Cl)cc3[nH]2)cc1 | -41.5% (active)
CC1=C(C)C(=O)C(NCCN2CCOCC2)=C(Br)C1=O | 91.5%
N#Cc1ccc(C(=O)NNC(=O)CSc2nc3sc4c(c3c(=O)n2-c2ccc(Cl)cc2)CCCC4)cc1 | 51.7%
CCCCCCCOc1ccc(S(=O)(=O)Nc2ccc(C)c(F)c2C(=O)O)cc1 | 100%

Source: PubChem BioAssay (NCI)
